Laboratory results as given in PubChem BioAssay (EPA / NIEHS).
Active and inactive are the calls of the source. Rule for the calls: active = hit-call score of the fitted dose curve at least 0.9, where 1 is the maximum; inactive = score below 0.9.

read-out: E-selectin (Homo sapiens) (UniProt P16581); assay: BSK_3C_Eselectin: BioMAP Diversity Plus: 3C Assay for Eselectin Biomarker Activity (AID 2283015); details: primary human endothelial cells (HUVEC); actives raise or lower the signal
Procedure: BSK_3C is a cell-based, multiplexed-readout assay that uses umbilical vein endothelium, a human vascular primary cell, with measurements taken at 24 hours after chemical dosing in a 96-well plate.BSK_3C_Eselectin is an assay component measured in the BSK_3C assay. It measures E-selectin antibody related to regulation of gene expression using ELISA technology.Data from the assay component BSK_3C_Eselectin was analyzed into 1 assay endpoint. This assay endpoint, BSK_3C_Eselectin, was analyzed with bidirectional fitting relative to DMSO as the negative control and baseline of activity. Using a type of binding reporter, gain or loss-of-signal activity can be used to understand changes in the signaling as they relate to the gene SELE. Furthermore, this assay endpoint can be referred to as a primary readout, because this assay has produced multiple assay endpoints where this one serves a signaling function. To generalize the intended target to other relatable targets, this assay endpoint is annotated to the cell adhesion molecules intended target family, where the subfamily is selectins.
The levels of cell surface (or secreted, indicated by the prefix "s") biomarker endpoints were measured by ELISA. Overt cytotoxicity to cells in confluent adherent cultures (all systems other than the BT system) was assessed by measuring total protein levels using sulforhodamine B (SRB) staining in parallel cultures at the time of biomarker measurements, indicated as SRB endpoints. For proliferation assays for adherent cell types, individual cell types are cultured at sub-confluence and relative cell numbers quantified by SRB staining at time points optimized for each system (48 h: 3C and CASM3C systems; 72 h: BT and HDF3CGF systems; 96 h: SAg system). SRB was performed by staining cells with 0.1% SRB after fixation with 10% TCA and reading wells at 560 nm.Viability and proliferation of PBMC (T cells) was quantified by Alamar Blue reduction for the SAg and BT systems. For PBMC viability (referred to as PBMC Cytotoxicity within the assay endpoint names), cells were plated (75,000/well in a 96-well plate) and then chemical samples added for 1 h before addition of activators, SEB and TSST-1 (20 ng/mL final concentration each). Cells were incubated for 90 h. Then, Alamar Blue (20 uL/well) (Invitrogen, Cat DAL1100) was added for 6 h, and the plates were read with a fluorescence microplate reader at 546/580 nm (excitation/emission). For PBMC proliferation, cells were plated and activated as above but incubated for only 16 h prior to addition of Alamar Blue. Plates were read after 6 h.

Sequence of E-selectin (Homo sapiens) (P16581 whole entry, looked up): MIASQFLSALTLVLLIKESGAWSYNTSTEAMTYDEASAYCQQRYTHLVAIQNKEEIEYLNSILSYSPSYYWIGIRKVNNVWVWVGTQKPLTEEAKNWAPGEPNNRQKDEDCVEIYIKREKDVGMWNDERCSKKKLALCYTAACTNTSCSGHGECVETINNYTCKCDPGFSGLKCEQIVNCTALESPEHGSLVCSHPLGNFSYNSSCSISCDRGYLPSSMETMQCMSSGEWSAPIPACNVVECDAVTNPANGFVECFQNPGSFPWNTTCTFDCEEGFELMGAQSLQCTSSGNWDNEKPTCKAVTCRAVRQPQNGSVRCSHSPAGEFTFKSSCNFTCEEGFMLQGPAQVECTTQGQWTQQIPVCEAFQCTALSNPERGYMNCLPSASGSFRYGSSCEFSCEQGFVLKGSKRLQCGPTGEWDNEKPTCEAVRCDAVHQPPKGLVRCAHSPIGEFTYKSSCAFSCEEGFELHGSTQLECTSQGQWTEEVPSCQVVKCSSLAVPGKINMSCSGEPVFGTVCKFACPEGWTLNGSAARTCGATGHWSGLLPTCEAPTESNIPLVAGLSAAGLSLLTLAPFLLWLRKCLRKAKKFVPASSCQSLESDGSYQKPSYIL

SMILES | AC50 | outcome
On1ccccc1=S | 18.3 µM (active) | –
CNS(=O)(=O)c1cc(C(=O)N2CCC(CCN3C4CCC3CC(n3c(C)nc5ccccc53)C4)(c3cccc(F)c3)CC2)c(Cl)cc1F (stereo not given) | – | inactive
COc1ccc(/C=C/S(=O)(=O)NC(=O)c2ccc(C)cc2Cl)cc1 | – | inactive
CC(C)c1cccc(C(C)C)c1N1C(=O)c2ccc(O)cc2C1=O | 36.5 µM (active) | –
CC(C)=CCC/C(C)=C/CO | – | inactive
O=C(O)c1cccc(Oc2ccccc2)c1 | – | inactive
CCCCCCc1ccc(O)cc1O | 30.8 µM (active) | –
CCOc1cccc(-n2cc(C(=O)N3CCN(c4cc(C(=O)O)c5ccccc5c4)CC3)nc2-c2ccc(C)cc2)c1 | – | inactive
COCCOCCOCCOC | – | inactive
CCOC(=O)c1ccc(C2CCC(NC[C@H](O)COc3ccc(O)c(NS(C)(=O)=O)c3)CC2)cc1 (stereo not given in full) | – | inactive
CC(=O)OCCC(C)C | – | inactive
O=C(O)c1cccc(N(Cc2cccnc2)c2ccc(OC(F)F)c(OC(F)F)c2)c1 | – | inactive
CC(C)=CCC/C(C)=C\CO | – | inactive
O=c1[nH]c2ccc(S(=O)CCN3CCC(Cc4ccc(F)cc4)CC3)cc2o1 (stereo not given) | – | inactive
CCNc1ccccc1 | – | inactive
CC(O)CN(CCN(CC(C)O)CC(C)O)CC(C)O (stereo not given) | – | inactive
O=c1n(CC2CO2)c(=O)n(CC2CO2)c(=O)n1CC1CO1 (stereo not given) | 16.1 µM (active) | –
CCCCC(CC)COC(=O)c1ccc(C(=O)OCC(CC)CCCC)cc1 (stereo not given) | – | inactive
Cc1c(-c2cccnc2)c2ccccc2n1CCCCC(=O)O | – | inactive
O=C(O)c1cc(N=Nc2ccc(S(=O)(=O)Nc3ccccn3)cc2)ccc1O | – | inactive

SMILES | AC50 | outcome
CC/C(=C\C(=N/O)C(N)=O)C(C)[N+](=O)[O-] (stereo not given) | – | inactive
Nc1cccc(N)c1 | – | inactive
O=C(O)CC(O)C(=O)O (stereo not given) | – | inactive
CC[C@H]1OC(=O)[C@H](C)[C@@H](O[C@H]2C[C@@](C)(OC)[C@@H](O)[C@H](C)O2)[C@H](C)[C@@H](O[C@@H]2O[C@H](C)C[C@H](N(C)C)[C@H]2O)[C@](C)(O)C[C@@H](C)C(=O)[C@H](C)[C@@H](O)[C@]1(C)O | – | inactive
CCCCCCCCCCCCc1ccccc1 | – | inactive
O=C1OC(=O)C2C3C=CC(C3)C12 (stereo not given) | – | inactive
CC(C)=CCCC(C)=CC=O | – | inactive
Cn1cnc([N+](=O)[O-])c1Sc1ncnc2nc[nH]c12 | – | inactive
C[C@](N)(Cc1ccc(O)c(O)c1)C(=O)O | – | inactive
CC(C)CC(C)(O)C#CC(C)(O)CC(C)C (stereo not given) | – | inactive
CCCN(C1CCN(C(=O)C2CCNCC2)CC1)[C@@H]1CCc2ccc(OC)cc2C1 | – | inactive
CCn1nc(Cc2ccccc2)cc1C1CCN(C[C@H]2C[C@H](N(C)[C@@H](C(=O)O)C(C)C)C[C@@H]2c2cccc(F)c2)CC1 | – | inactive
C1=CCCC=CCCC=CCC1 | – | inactive
COCCOc1cc2cc(C(=O)NC3CCN(C(C)C)CC3)n(CC(=O)Nc3ccc(Cl)cn3)c2cn1 | – | inactive
CNCc1ccc(NC(=O)c2c[nH]c3c2C(=O)CCC3)cc1 | – | inactive
CC(=O)OC[C@H]1O[C@@](COC(C)=O)(O[C@H]2O[C@H](COC(C)=O)[C@@H](OC(C)=O)[C@H](OC(C)=O)[C@H]2OC(C)=O)[C@@H](OC(C)=O)[C@@H]1OC(C)=O | – | inactive
Cn1c(=O)c2c(ncn2C)n(C)c1=O | – | inactive
O=P(OC(CCl)CCl)(OC(CCl)CCl)OC(CCl)CCl | – | inactive
CCOC(=O)COc1ccc2c(c1)CC(NCC(O)c1cccc(Cl)c1)CC2 (stereo not given) | 31.4 µM (active) | –
CN(C)c1ccc(Cc2ccc(N(C)C)cc2)cc1 | – | inactive
